According to PubChem BioAssay (NCATS):
Values joined by “and” are separate entries in the source; they are usually repeats but may differ in a detail not shown here. Equal entries are not always repeated. Inconclusive results are not listed. Active and inactive are the calls of the source. Unless noted, the rule behind the calls is not given here.

Columns and labels:
[1] = Immunotoxin (HA22) sensitization/mitigation study. Vehicle arm (PBS) (AID 1159510); settings: cancer cells viability with PBS vehicle (HA22 study); series mostly up to 46.1 µM; note: potency is the fitted concentration of half-maximal effect
[2] = Immunotoxin (SS1P) sensitization/mitigation study. Vehicle arm (DMEM) (AID 1159513); settings: cell viability with vehicle (DMEM); series mostly up to 46.1 µM; note: potency is the fitted concentration of half-maximal effect
[3] = qHTS Assay for Identifying Gametocytocidal Compounds (AID 743244; active = well fitted curve in the direction sought with a large enough effect; note: potency is the fitted concentration of half-maximal effect;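 for max response: % is set by controls: 0 for no effect and ±100 for the full control effect; actives lower the fluorescent signal which means gametocytes are killed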); settings: P. falciparum 3D7 stage III-V gametocytes, alamarBlue, 72 h; max response: stronger effect = lower value
Summary of the method: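 P. falciparum 3D7 stage III–V gametocytes (20,000 cells/well) were exposed to compounds for 72 h at 37 °C, 5% CO2. AlamarBlue was then added for 24 h; decreased resorufin fluorescence (Ex 525/Em 598 nm) indicated loss of viability.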

[4] = biological target: Hexokinase-4 (Homo sapiens) + Glucokinase regulatory protein (Homo sapiens) (UniProt P35557+Q14397); assay: qHTS assay for inhibitors of recombinant human GCK-GKRP interaction: HTRF assay (AID 743207; active = well fitted curve in the direction sought with a large enough effect;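 note: 0% = DMSO with GCK present and -100% = DMSO wells lacking GCK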); settings: recombinant GCK-GKRP HTRF binding, 60 min; series mostly up to 57.5 µM
Sequence of Hexokinase-4 (Homo sapiens) + Glucokinase regulatory protein (Homo sapiens) (P35557 whole entry, looked up): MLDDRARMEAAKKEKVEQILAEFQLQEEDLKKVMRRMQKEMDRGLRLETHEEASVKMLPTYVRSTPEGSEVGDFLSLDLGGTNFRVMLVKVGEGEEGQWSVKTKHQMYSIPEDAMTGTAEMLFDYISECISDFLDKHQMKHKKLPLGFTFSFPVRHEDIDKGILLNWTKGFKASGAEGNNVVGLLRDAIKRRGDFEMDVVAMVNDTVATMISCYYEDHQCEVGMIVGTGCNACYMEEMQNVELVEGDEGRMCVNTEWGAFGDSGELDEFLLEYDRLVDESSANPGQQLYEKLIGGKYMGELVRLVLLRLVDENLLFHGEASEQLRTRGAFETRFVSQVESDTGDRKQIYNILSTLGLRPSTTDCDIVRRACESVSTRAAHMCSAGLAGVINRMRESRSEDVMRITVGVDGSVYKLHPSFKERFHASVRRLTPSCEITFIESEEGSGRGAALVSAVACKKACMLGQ
Sequence of Hexokinase-4 (Homo sapiens) + Glucokinase regulatory protein (Homo sapiens) (Q14397 whole entry, looked up): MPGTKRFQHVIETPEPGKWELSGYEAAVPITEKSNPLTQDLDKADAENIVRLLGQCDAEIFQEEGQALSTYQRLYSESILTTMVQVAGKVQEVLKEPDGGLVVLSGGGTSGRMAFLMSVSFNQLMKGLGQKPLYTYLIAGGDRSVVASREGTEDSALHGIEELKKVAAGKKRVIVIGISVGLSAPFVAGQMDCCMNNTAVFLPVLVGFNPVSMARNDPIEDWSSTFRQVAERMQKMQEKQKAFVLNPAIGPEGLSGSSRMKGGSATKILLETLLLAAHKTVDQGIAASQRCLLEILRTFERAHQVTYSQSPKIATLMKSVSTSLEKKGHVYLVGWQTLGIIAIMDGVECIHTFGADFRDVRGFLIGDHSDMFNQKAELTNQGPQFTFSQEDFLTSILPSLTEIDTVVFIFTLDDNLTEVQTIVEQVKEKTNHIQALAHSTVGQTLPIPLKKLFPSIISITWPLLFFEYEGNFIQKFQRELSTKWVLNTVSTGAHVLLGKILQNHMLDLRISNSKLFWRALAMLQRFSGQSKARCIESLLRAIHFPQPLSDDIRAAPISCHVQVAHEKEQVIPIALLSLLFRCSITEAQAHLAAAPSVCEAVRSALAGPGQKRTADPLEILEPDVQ
Summary of the method: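 HTRF binding of 5 nM GST-GCK and 5 nM FLAG-GKRP with 2 uM S6P in pH 7.1 Hepes buffer (MgCl2, KCl, DTT, Tween 20, BSA). Anti-FLAG XL665 and anti-GST donor added, 60 min at room temperature; 665/615 nm read, normalized to with- and without-GCK controls.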

[5] = qHTS profiling for inhibitors of Plasmodium falciparum (3D7) proliferation (AID 743322);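 note: infected erythrocytes exposed to compound for 72 h before lysis; 100% = DMSO vehicle wells and 0% = 0.29 µM artemisinin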; settings: P. falciparum 3D7 proliferation; at 28.7 µM (top of the series) unless noted
Summary of the method: (§1)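 Parasite DNA was quantified by SYBR Green I fluorescence (ex 485, em 535 nm) after overnight lysis in saponin/Triton buffer at room temperature. Cultures at 0.3% parasitemia and 2.5% hematocrit were first exposed to compound for 72 h at 37 C; signals were normalised to artemisinin (0.29 uM) and vehicle wells.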

[6] = qHTS profiling for inhibitors of Plasmodium falciparum (DD2) proliferation (AID 743323); settings: lower = more inhibition; at 28.7 µM (top of the series) unless noted
Summary of the method: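 1536-well qHTS; infected RBCs 0.3% parasitemia/2.5% Hct final; cpd 72 h 37 C 5% CO2; lysis buffer + SYBR Green I, o/n RT dark; FI 485/535; norm. to 0.29 uM artemisinin and DMSO, plate-stack corrected.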

[7] = qHTS profiling of the MIPE4 collection as inhibitors of Plasmodium falciparum (DD2) proliferation (AID 743345); settings: P. falciparum Dd2 in erythrocytes, SYBR Green DNA, 72 h; at 28.5 µM (top of the series) unless noted
Summary of the method: as §1

[8] = qHTS profiling of the MIPE4 collection as inhibitors of Plasmodium falciparum (DD2) proliferation (Rep 2) (AID 743346); settings: P. falciparum Dd2 in erythrocytes, SYBR Green DNA, 72 h; at 28.5 µM (top of the series)
Summary of the method: as §1

[9] = qHTS profiling of the MIPE4 collection as inhibitors of Plasmodium falciparum (HB3) proliferation (AID 743347);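 note: plate controls were DMSO vehicle wells for no effect and artemisinin wells for full effect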; settings: P. falciparum HB3 in erythrocytes, SYBR Green DNA, 72 h; at 28.5 µM (top of the series)
Summary of the method: as §1

For CN(C)C(=O)c1ccc(S(=O)(=O)c2ccc(NC(=O)[C@@](C)(O)C(F)(F)F)c(Cl)c2)cc1, the Potency [1] was 1.66 µM (active) and the Potency [2] was “inactive”.

For Cc1cc2c(F)c(Oc3ncnn4cc(OC[C@@H](C)O)c(C)c34)ccc2[nH]1, the Potency [1] was 14.8 µM (active) and the Potency [2] was 14.8 µM (active).

In the case of CN1CC[C@@H](c2c(O)cc(O)c3c(=O)cc(-c4ccccc4Cl)oc23)[C@@H](O)C1, the max response [3] is reported as 13.4% (inactive), the Potency [1] is reported as 0.0166 µM (active) and the Potency [2] is reported as 0.0469 µM (active).

For COc1cc(Nc2ncc(F)c(Nc3ccc4c(n3)NC(=O)C(C)(C)O4)n2)cc(OC)c1OC, the Potency [1] was 18.7 µM (active) and the Potency [2] was 16.6 µM (active).

For Cc1ccc(C(N)=O)cc1Nc1nccc(-c2cn(C(C)C)c3cnccc23)n1, the Potency [1] was 2.64 µM (active) and the Potency [2] was 7.43 µM (active).

For C[C@@H](N)C1CCC(C(=O)Nc2ccncc2)CC1 (stereo partly drawn), the Potency [1] was “inactive” and the Potency [2] was “inactive”.

With CC(C)(C)c1cnc(CSc2cnc(NC(=O)C3CCNCC3)s2)o1 the Potency [1] was 0.0332 µM (active) and the Potency [2] was 0.0526 µM (active).

In the case of COc1ccc2c(c[n+](C)c3c4cc5c(cc4ccc23)OCO5)c1OC, the outcome [4] is reported as “inactive”, the Potency [3] is reported as 18.7 µM (active) and the remaining parasite growth % (stronger effect = lower value) [5] is reported as 47.6%. It also gave an activity, percent of control [6] of 36.7%, a parasite growth remaining, % of DMSO control (lower = more inhibition) [7] of 74.8% and a parasite growth, % of control (lower = inhibition) [8] of 99%. For the same molecule, the growth, % of control [9] was 104%, the Potency [1] was 1.32 µM (active) and the Potency [2] was 8.33 µM (active).

With Nc1cccc(S(=O)(=O)N2CCCN(S(=O)(=O)c3ccc4c(c3)OCCO4)CC2)c1 the Potency [1] was “inactive” and the Potency [2] was “inactive”.

In the case of NC(=O)Nc1cc(-c2cccc(F)c2)sc1C(=O)N[C@H]1CCCNC1, the Potency [1] is reported as 0.105 µM (active) and the Potency [2] is reported as 0.59 µM (active).

For CCn1c(-c2nonc2N)nc2cnc(Oc3cccc(NC(=O)c4ccc(OCCN5CCOCC5)cc4)c3)cc21, the Potency [1] was 18.7 µM (active) and the Potency [2] was 7.43 µM (active).

In the case of CC(C)c1ccc(Cn2ccc3c4c(N)nc(NC5CC5)nc4ccc32)cc1, the Potency [1] is reported as 3.32 µM (active) and the Potency [2] is reported as 0.935 µM (active).

In the case of CCN1CCN(Cc2ccc(-c3cc4c(N[C@H](C)c5ccccc5)ncnc4[nH]3)cc2)CC1, the Potency [1] is reported as 16.6 µM (active) and the Potency [2] is reported as 23.5 µM (active).

With O=C1C(CCC(O)c2ccc(F)cc2)C(c2ccc(O)cc2)N1c1ccc(F)cc1 (stereo not drawn) the Potency [1] was “inactive” and the Potency [2] was “inactive”.

For CC(NC(=O)Cc1cc(F)cc(F)c1)C(=O)NC(C(=O)OC(C)(C)C)c1ccccc1 (stereo not drawn), the Potency [1] was “inactive” and the Potency [2] was “inactive”.

In the case of CN(C)CCN(C)C(=O)c1ccc(NC(=O)Nc2ccc(-c3nc(N4CCOCC4)c4ccn(CC(F)(F)F)c4n3)cc2)cc1, the Potency [1] is reported as 1.48 µM (active) and the Potency [2] is reported as 0.0264 µM (active).

With Cc1cn2c(-c3cn[nH]c3)cnc2c(Nc2ccc(C(=O)N3CCNCC3)cc2F)n1 the Potency [1] was 18.7 µM (active) and the Potency [2] was 13.2 µM (active).

In the case of CC[C@@H](C(=O)O)C1CC[C@H](C)C([C@@H](C)[C@H](O)[C@H](C)C(=O)[C@H](CC)C2O[C@]3(C=C[C@@H](O)[C@]4(CC[C@@](C)(C5CC[C@](O)(CC)[C@H](C)O5)O4)O3)[C@H](C)C[C@@H]2C)O1 (stereo partly drawn), the Potency [3] is reported as 0.0526 µM (active), the Potency [1] is reported as 0.0418 µM (active) and the Potency [2] is reported as 20.9 µM (active).

With C=CC(=O)Nc1cccc(Oc2nc(Nc3ccc(N4CCN(C)CC4)cc3OC)ncc2Cl)c1 the Potency [1] was 16.6 µM (active) and the Potency [2] was 23.5 µM (active).

In the case of Cc1cccc(C=NNc2cc(N3CCOCC3)nc(OCCc3ccccn3)n2)c1, the Potency [1] is reported as 4.69 µM (active) and the Potency [2] is reported as 20.9 µM (active).

For Cc1ccc(NC(=O)c2ccc(CN3CCN(C)CC3)cc2)cc1Nc1nc(-c2cccnc2)cs1, the Potency [1] was 20.9 µM (active) and the Potency [2] was 23.5 µM (active).

For C=CC(=O)Nc1cc2c(Nc3ccc(F)c(Cl)c3)ncnc2cc1C#CC(C)(C)N1CCN(C)CC1, the Potency [1] was 0.833 µM (active) and the Potency [2] was 16.6 µM (active).

With O=C(NCCCNc1nc(Nc2cccc(NC(=O)N3CCCC3)c2)ncc1I)c1cccs1 the Potency [1] was 11.8 µM (active) and 3.32 µM (active) and the Potency [2] was 20.9 µM (active) and 23.5 µM (active).

With COc1cc2ncnc(Nc3ccc(F)c(Cl)c3)c2cc1NC(=O)C=CCN1CCCCC1 the Potency [1] was 9.35 µM (active) and the Potency [2] was 18.7 µM (active).

For O=C(Nc1cccnc1)N1CCC(Cc2cccc(Oc3ccc(C(F)(F)F)cn3)c2)CC1, the Potency [1] was 16.6 µM (active) and the Potency [2] was 6.62 µM (active).

In the case of Cc1c(C(=O)Nc2ccc(N3C[C@@H](C)O[C@@H](C)C3)nc2)cccc1-c1ccc(OC(F)(F)F)cc1, the Potency [1] is reported as 20.9 µM (active) and the Potency [2] is reported as 23.5 µM (active).

With Cc1cc([C@@H](C)Nc2ccccc2C(=O)O)c2nc(N3CCOCC3)cc(=O)n2c1 the Potency [1] was 14.8 µM (active) and the Potency [2] was 20.9 µM (active).
